Reference: PubChem BioAssay (NCI)
This is part of a sample that, as a whole, favours compounds with a hit. Of some 79,000 tested, about 15% had one in any assay. Values without a mark were called inactive. The source made the active and inactive calls. Cut-off read from the data, not from the text of the source: active = growth inhibition above about 70%; inactive = the rest.

How the values were obtained:
[1] = NCI Yeast Anticancer Drug Screen. Data for the rad50 strain (AID 155);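 note: 0% = growth of vehicle-only cultures of the same strain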; conditions: S. cerevisiae rad50 strain growth inhibition, active compounds read high
In short: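 Inhibition values express reduced yeast growth in compound-treated cultures relative to vehicle-treated controls.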

[2] = NCI Yeast Anticancer Drug Screen. Data for the mec2-1 strain (AID 157); conditions: S. cerevisiae mec2-1 strain, active compounds read high
In short: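 Readout is yeast growth inhibition, normalised to vehicle-treated controls, in the mec2-1 strain exposed to compound.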

[3] = NCI Yeast Anticancer Drug Screen. Data for the sgs1 mgt1 strain (AID 161);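 note: 0% = growth of cultures given vehicle only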; conditions: S. cerevisiae sgs1 mgt1 strain, active compounds read high
In short: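 Growth of a repair-deficient yeast mutant was monitored after compound treatment and expressed as inhibition relative to vehicle-treated cultures.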

[4] = NCI Yeast Anticancer Drug Screen. Data for the cln2 rad14 strain (AID 165);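 note: 0% = growth equal to vehicle treated cultures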; conditions: S. cerevisiae cln2 rad14 strain, active compounds read high
In short: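 Relative to vehicle controls, growth inhibition of compound-treated cln2 rad14 yeast was recorded.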

[5] = NCI Yeast Anticancer Drug Screen. Data for the bub3 strain (AID 167); conditions: S. cerevisiae bub3 mutant strain, active compounds read high
In short: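 Steps: expose the mutant yeast strain to compound; grow alongside vehicle-treated cultures; measure growth; express inhibition against the vehicle cultures.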

[6] = NCI Yeast Anticancer Drug Screen. Data for the mlh1 rad18 strain (AID 175); conditions: S. cerevisiae mlh1 rad18 strain growth inhibition, active compounds read high
In short: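 Test agents were incubated with a yeast strain of defined genotype (DNA damage repair defect). Inhibition of growth was derived by comparison with vehicle-exposed cultures.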

[7] = at 5.0 µM (retest, dose inferred, filed as 0.5)
[8] = at 50.0 µM (retest, dose inferred, filed as 5.0)

SMILES	growth inhibition [1, 7]	growth inhibition [1, 8]	growth inhibition ([1]; at 50.0 µM)	growth inhibition [2, 7]	growth inhibition [2, 8]	growth inhibition ([2]; at 50.0 µM)	growth inhibition [3, 7]	growth inhibition [3, 8]	growth inhibition ([3]; at 50.0 µM)	growth inhibition [4, 7]	growth inhibition [4, 8]	growth inhibition ([4]; at 50.0 µM)	growth inhibition [5, 7]	growth inhibition [5, 8]	growth inhibition ([5]; at 50.0 µM)	growth inhibition [6, 7]	growth inhibition [6, 8]	growth inhibition ([6]; at 50.0 µM)
CCOC(=O)C(C(C)=O)C1=C(Cl)C(=O)c2ccccc2C1=O (centres undefined)	94% (active)	100% (active)	99.3% (active)	89% (active)	100% (active)	99.5% (active)	96% (active)	100% (active)	99.5% (active)	77% (active)	100% (active)	89.7% (active)	96% (active)	100% (active)	97.5% (active)	84% (active)	99% (active)	99.3% (active)
O=C1c2ccccc2C(=O)c2sc(Nc3ccc(Cl)cc3)nc21	79% (active)	97% (active)	90.5% (active)	84% (active)	99% (active)	92.9% (active)	97% (active)	99% (active)	93.8% (active)	58%	98% (active)	88.8% (active)	98% (active)	99% (active)	91.6% (active)	85% (active)	98% (active)	91.2% (active)
CCOC1Oc2ccccc2-c2nc(SC)ncc21 (centres undefined)	23%	20%	75.4% (active)	14%	20%	19.9%	18%	21%	36.6%	26%	18%	15.9%	28%	55%	47.6%	17%	19%	43.9%
Cc1ccc(N2C(=O)C(C)SC23C(=O)Nc2ccc(Cl)cc23)cc1 (centres undefined)	-8%	99% (active)	98.5% (active)	9%	99% (active)	98.8% (active)	-3%	98% (active)	37.4%	0%	98% (active)	97.8% (active)	-8%	98% (active)	98.8% (active)	1%	99% (active)	89% (active)
CC(=O)c1c(C)n(C)c2c1nnc1ccccc12	53%	81% (active)	92.3% (active)	17%	50%	36.9%	6%	-2%	22%	9%	31%	59.4%	11%	48%	27.1%	19%	56%	68.4%
NNC(=O)NN=C(c1ccccc1)c1ccccc1	0%	16%	1.5%	-2%	1%	-13.2%	-3%	0%	11.4%	0%	-12%	-26.5%	-4%	-1%	3.95%	-11%	1%	33.1%
C1=NCCN=Cc2ccccc2NCCNc2ccccc21	3%	2%	55.2%	6%	-20%	58.6%	4%	41%	74.8% (active)	15%	23%	53.5%	6%	6%	43.5%	-3%	-2%	69%
C/C(=N\NC(=S)N1CCN(Cc2ccccc2)CC1)c1ccccn1	23%	76% (active)	90.3% (active)	23%	85% (active)	88.8% (active)	12%	80% (active)	31.2%	8%	73% (active)	-14.7%	31%	96% (active)	11.7%	15%	74% (active)	81.6% (active)
CCNc1ccc2c(c1)Cc1ccccc1-2	45%	91% (active)	95.2% (active)	4%	38%	59.8%	62%	90% (active)	96% (active)	3%	73% (active)	71.8% (active)	-11%	33%	12.1%	27%	87% (active)	90.7% (active)
CSC(=S)NNC(C)c1nccc2ccccc12 (centres undefined)	23%	97% (active)	97.8% (active)	-3%	98% (active)	98.8% (active)	29%	97% (active)	98.8% (active)	-8%	97% (active)	97.8% (active)	-7%	97% (active)	98.2% (active)	2%	97% (active)	98.8% (active)
OCc1ccccc1CC(O)(c1ccccc1)c1ccccc1	-7%	92% (active)	97.8% (active)	-8%	87% (active)	97.3% (active)	-7%	94% (active)	95.8% (active)	-3%	70% (active)	75.5% (active)	-19%	11%	88.5% (active)	-20%	90% (active)	94.4% (active)
O=[N+]([O-])/C(C(Cl)=C(Cl)Cl)=C(/Nc1ccccc1)Sc1ccccc1	62%	99% (active)	17.1%	41%	99% (active)	70.2% (active)	64%	99% (active)	66.5%	49%	99% (active)	23.8%	51%	99% (active)	64.2%	78% (active)	99% (active)	84.8% (active)
O=S=C(c1ccccc1)N(Cc1ccccc1)Cc1ccccc1	-1%	94% (active)	96% (active)	-1%	95% (active)	96.2% (active)	0%	98% (active)	96.7% (active)	10%	90% (active)	69.7%	22%	93% (active)	96.8% (active)	1%	95% (active)	94.2% (active)
C=CCOc1ccc2c(c1)CC=C1[C@@H]2CC[C@]2(C)C(=N\O)/C(=N/O)C[C@@H]12	10%	95% (active)	98.8% (active)	-7%	99% (active)	99.1% (active)	-9%	99% (active)	99% (active)	-2%	99% (active)	98.1% (active)	1%	99% (active)	98.8% (active)	45%	99% (active)	99% (active)
Oc1cc2ccccc2c2ccccc12	0%	93% (active)	99.2% (active)	2%	83% (active)	99.2% (active)	4%	87% (active)	98.9% (active)	-15%	97% (active)	98.5% (active)	16%	96% (active)	99.2% (active)	6%	93% (active)	98.9% (active)
CCCCCCCCSCc1ccc(N)cc1	23%	97% (active)	89.7% (active)	12%	98% (active)	91.4% (active)	37%	98% (active)	90.5% (active)	39%	98% (active)	89.5% (active)	51%	98% (active)	89% (active)	20%	97% (active)	89.6% (active)
CCCCCCCNc1ccc2c(cc1=O)C(NC(C)=O)CCc1cc(OC)c(OC)c(OC)c1-2 (centres undefined)	17%	96% (active)	91.5% (active)	8%	98% (active)	16.8%	9%	99% (active)	98.8% (active)	7%	95% (active)	30.8%	4%	97% (active)	16.9%	13%	97% (active)	7.55%
CC1C=C(COC(=O)Nc2ccccc2)ON1c1ccccc1 (centres undefined)	-2%	97% (active)	98.2% (active)	-3%	96% (active)	98% (active)	-2%	97% (active)	98.2% (active)	-4%	95% (active)	98.3% (active)	-8%	93% (active)	98.5% (active)	-1%	97% (active)	97.8% (active)
